In PubChem BioAssay one finds composite z-score and z-score data, which are given here for 5 compounds.

The subject of assay [1] is Wnt5a (protein binding on small-molecule microarray). Kind of assay: small molecules binding Wnt5a protein – biophysical, small-molecule microarray, 635/667 nm fluorescence, primary screen (AID 1142).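 Further: fluorescence read at 667 nm with signal to noise per printed feature.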 The following applies: 635 nm fluorescence, higher = more signal.
A short description of assay [2]: ATP-based viability of Huh7 replicon cells – cell-based, CellTiter-Glo luminescence, basal, 48 h, cytotoxicity control for HCV replication inhibitor project, primary screen (AID 1143).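 Further: Huh7 hepatoma cells carrying a hepatitis C replication reporter with no stimulus; test concentration not given here.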 The following applies: higher = more signal, called active from +8 up or from −8 down. Background: In antiviral work, replicon cells carry a viral genome segment that copies itself.
Assay [3] can be described thus: basal CRE-LacZ reporter activity in PC12 – cell-based, unstimulated, primary screen (AID 1145). The note with it: no forskolin, luminescence, 4.5 h, higher = more signal, called active from +8 up or from −8 down.
Assay [4] is described as follows: forskolin-driven CRE-LacZ activity in PC12 – cell-based, CRE-LacZ reporter, forskolin-stimulated, primary screen (AID 1146).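 Further: PC12 cells with 6xCRE LacZ reporter stimulated by forskolin 10 µM; beta-galactosidase reporter signal reflecting CREB driven transcription.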 The note with it: luminescence, 4.5 h, higher = more signal, called active from +8 up or from −8 down.
For assay [5], the target named is Streptavidin (Streptomyces avidinii) (UniProt P22629). Kind of assay: compounds binding control protein streptavidin – biophysical, small-molecule microarray, 635/667 nm fluorescence, artefact control for SMM compound annotation, primary screen (AID 1147).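 Further: signal reflects streptavidin binding to arrayed compounds as a control protein.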 The note with it: higher = more signal.
Streptavidin (Streptomyces avidinii), sequence (P22629 whole entry, looked up): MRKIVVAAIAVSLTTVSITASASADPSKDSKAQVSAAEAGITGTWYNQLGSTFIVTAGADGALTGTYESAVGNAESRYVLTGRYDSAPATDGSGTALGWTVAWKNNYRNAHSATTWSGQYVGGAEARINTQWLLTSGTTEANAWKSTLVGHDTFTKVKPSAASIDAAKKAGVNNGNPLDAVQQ
The nature of assay [6]: probe aInhba binding on compound microarray – biochemical, small-molecule microarray, 635/667 nm fluorescence, primary screen (AID 1148).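 Further: score merges 667nm spot fluorescence with signal-to-noise for antibody binding to printed compounds.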 The following applies: higher = more signal.
For assay [7], the target named is Torsin-1A (Homo sapiens) (UniProt O14656). As to the kind of experiment: TOR1A wild-type binding on microarray – cell lysate, small-molecule microarray, lysate, 635/667 nm, primary screen (AID 1149). The following applies: COS7 hTOR1A-WT lysate, 635 nm fluorescence, higher = more signal.
Torsin-1A (Homo sapiens), sequence (O14656 whole entry, looked up): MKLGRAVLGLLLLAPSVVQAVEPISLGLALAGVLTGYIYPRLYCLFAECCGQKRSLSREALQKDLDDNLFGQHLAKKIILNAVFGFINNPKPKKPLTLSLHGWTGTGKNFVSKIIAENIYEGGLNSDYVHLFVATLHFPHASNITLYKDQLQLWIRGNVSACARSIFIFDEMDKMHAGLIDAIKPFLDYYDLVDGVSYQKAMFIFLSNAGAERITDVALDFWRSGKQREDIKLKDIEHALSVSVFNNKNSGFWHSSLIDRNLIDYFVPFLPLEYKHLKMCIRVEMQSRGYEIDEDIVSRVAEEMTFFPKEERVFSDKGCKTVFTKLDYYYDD
The target is the same in assay [8]. As to the kind of experiment: torsin A mutant lysate binding on microarrays – cell lysate, small-molecule microarray, COS7 lysate, 635/667 nm fluorescence, primary screen (AID 1150).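 Further: score pools 667 nm emission and signal to noise measuring lysate protein binding.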 The note with it: COS7 hTOR1A mutant lysate, 635 nm fluorescence, higher = more signal.
The subject of assay [9] is Sonic hedgehog protein (Shh). As to the kind of experiment: Sonic hedgehog microarray binding compounds – biochemical, small-molecule microarray, 635/667 nm fluorescence, primary screen (AID 1151).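 Further: Shh protein binding to compounds spotted on small-molecule microarray slides; score combines spot fluorescence intensity with signal-to-noise across triplicate slides.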 The note with it: 635 nm fluorescence, higher = more signal.
The nature of assay [10]: optical density shifts of acrAB sulA E. coli – strain DRC41, OD650, 48 h, E. coli filamentation inducer project, primary screen (AID 1152).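 Further: E. coli MC1000 strain DRC41 lacking acrAB efflux pump and sulA.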 The note with it: higher = more signal, called active from +8 up or from −8 down.
Assay [11] is described as follows: probe aLefty1 binding on compound microarray – biochemical, small-molecule microarray, 635/667 nm fluorescence, primary screen (AID 1153).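 Further: score merges spot fluorescence with signal-to-noise ratio from the scanned slide images.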 The following applies: higher = more signal.
The nature of assay [12]: plasmodial surface anion channel blockers, osmotic lysis – cell-based, P. falciparum Indochina, OD700, 1 h, primary screen (AID 1154). The following applies: P. falciparum Indochina infected RBC osmotic lysis, higher = more signal, called active from +8 up or from −8 down.
The nature of assay [13]: plasmodial surface anion channel blockers, osmotic lysis – cell-based, P. falciparum Indochina, OD700, 2 h, primary screen (AID 1155).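 Further: lysis reports solute entry through the parasite surface anion channel PSAC.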 The note with it: P. falciparum Indochina infected erythrocytes, higher = more signal, called active from +8 up or from −8 down.
The nature of assay [14]: changes in parasitized red cell lysis, either direction – P. falciparum Indochina, OD700, 3 h, PSAC antagonist project, primary screen (AID 1156). The note with it: P. falciparum-infected erythrocytes, osmotic lysis, higher = more signal, called active from +8 up or from −8 down.
Assay [15] is described as follows: plasmodial surface anion channel blockers, osmotic lysis – cell-based, P. falciparum Indochina, OD700, 18 h, primary screen (AID 1157). The following applies: P. falciparum Indochina infected erythrocytes, osmotic lysis OD700, 18 h; higher = more signal, called active from +8 up or from −8 down.
A short description of assay [16]: S6 kinase pathway phospho-S6 level changes – cell-based, A549, cytoblot, luminescence, serum-stimulated, primary screen (AID 1158).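 Further: serum-stimulated A549 lung adenocarcinoma cells; signal is phosphorylated S6 detected by cytoblot immunostaining with HRP secondary.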 The following applies: 5 h, higher = more signal.
Assay [17] concerns the target NADPH oxidase 2 (Homo sapiens) (UniProt P04839). As to the kind of experiment: compounds shifting NOX2 Amplex Red fluorescence – cell-based, HEK293-NOX2, PMA-stimulated, NOX inhibitor project, primary screen (AID 1159). Further: test concentration not given here. The note with it: 45 min, higher = more signal, called active from +8 up or from −8 down.
In assay [18] the target is NADPH oxidase 4 (Homo sapiens) (UniProt Q9NPH5). Kind of assay: compounds shifting NOX4 Amplex Red fluorescence – cell-based, HEK293-NOX4, tetracycline-induced, NOX inhibitor project, primary screen (AID 1160). The note with it: HEK293-NOX4, Amplex Red H2O2 fluorescence, 45 min; higher = more signal, called active from +8 up or from −8 down.
NADPH oxidase 4 (Homo sapiens), sequence (Q9NPH5 whole entry, looked up): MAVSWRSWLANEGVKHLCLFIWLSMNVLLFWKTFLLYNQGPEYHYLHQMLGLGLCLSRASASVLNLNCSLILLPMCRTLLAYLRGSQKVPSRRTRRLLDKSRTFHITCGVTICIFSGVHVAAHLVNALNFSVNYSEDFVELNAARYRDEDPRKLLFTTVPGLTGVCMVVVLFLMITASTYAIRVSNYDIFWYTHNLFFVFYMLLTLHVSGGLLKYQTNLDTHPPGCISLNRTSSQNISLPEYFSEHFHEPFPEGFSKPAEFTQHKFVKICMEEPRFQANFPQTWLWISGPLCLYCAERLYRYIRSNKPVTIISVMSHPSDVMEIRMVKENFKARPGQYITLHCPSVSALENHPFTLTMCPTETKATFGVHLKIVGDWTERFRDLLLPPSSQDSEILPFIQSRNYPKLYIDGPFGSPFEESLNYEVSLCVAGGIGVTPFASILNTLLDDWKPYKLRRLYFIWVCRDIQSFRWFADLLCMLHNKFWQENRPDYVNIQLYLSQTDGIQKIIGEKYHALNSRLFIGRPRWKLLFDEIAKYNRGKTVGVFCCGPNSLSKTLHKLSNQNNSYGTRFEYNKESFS
Assay [19] concerns the target NADPH oxidase 5 (Homo sapiens) (UniProt Q96PH1). As to the kind of experiment: compounds shifting NOX5 Amplex Red fluorescence – cell-based, HEK293-NOX5, NOX inhibitor project, primary screen (AID 1161). The following applies: HEK293-NOX5, ionomycin, 45 min, higher = more signal.
Assay [20] can be described thus: compound effects on lung adenocarcinoma cell viability – A549, calcein-AM fluorescence, 48 h, basal, profiling panel (AID 1162). Further: test concentration not given here. The following applies: higher = more signal.

Active and inactive are the calls of the source.

NADPH oxidase 2 (Homo sapiens), sequence (P04839 whole entry, looked up): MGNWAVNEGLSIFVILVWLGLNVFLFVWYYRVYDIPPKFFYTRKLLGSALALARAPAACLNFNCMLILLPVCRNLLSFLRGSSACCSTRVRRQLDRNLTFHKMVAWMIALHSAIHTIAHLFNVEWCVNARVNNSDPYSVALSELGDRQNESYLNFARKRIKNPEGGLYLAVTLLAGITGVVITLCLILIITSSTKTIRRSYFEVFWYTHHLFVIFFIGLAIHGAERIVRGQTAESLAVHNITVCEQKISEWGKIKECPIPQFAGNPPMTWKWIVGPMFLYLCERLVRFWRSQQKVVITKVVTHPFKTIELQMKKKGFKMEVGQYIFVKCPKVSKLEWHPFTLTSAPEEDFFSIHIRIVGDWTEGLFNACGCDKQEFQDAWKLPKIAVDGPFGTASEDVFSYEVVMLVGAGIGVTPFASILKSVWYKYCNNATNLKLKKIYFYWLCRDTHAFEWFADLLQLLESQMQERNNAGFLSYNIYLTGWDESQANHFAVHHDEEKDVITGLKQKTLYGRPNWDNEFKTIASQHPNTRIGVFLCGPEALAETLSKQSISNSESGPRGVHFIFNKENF
NADPH oxidase 5 (Homo sapiens), sequence (Q96PH1 whole entry, looked up): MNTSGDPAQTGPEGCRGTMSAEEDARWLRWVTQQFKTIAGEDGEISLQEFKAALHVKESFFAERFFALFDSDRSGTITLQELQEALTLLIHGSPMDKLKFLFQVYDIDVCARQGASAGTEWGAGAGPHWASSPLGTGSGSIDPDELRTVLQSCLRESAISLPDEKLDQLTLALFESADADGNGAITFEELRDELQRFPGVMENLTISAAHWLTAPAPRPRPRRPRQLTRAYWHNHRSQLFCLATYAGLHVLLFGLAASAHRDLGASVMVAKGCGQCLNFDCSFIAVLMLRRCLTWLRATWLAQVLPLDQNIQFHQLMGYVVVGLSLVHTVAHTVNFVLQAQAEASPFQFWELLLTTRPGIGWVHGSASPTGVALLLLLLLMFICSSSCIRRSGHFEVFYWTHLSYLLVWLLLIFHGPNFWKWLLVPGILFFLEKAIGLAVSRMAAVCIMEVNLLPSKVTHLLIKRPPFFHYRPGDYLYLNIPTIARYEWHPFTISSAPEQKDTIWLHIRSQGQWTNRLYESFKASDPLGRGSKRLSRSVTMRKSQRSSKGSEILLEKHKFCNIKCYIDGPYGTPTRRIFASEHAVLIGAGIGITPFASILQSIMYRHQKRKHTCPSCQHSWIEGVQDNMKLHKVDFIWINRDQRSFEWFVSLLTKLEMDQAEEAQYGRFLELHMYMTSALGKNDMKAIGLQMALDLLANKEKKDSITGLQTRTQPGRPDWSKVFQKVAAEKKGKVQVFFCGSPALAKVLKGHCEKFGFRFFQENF

In the case of `CC(C)[Si](C#C[Si](C(C)C)(C(C)C)C(C)C)(O[C@H](C)c1cn([C@H](C)c2ccccc2)nn1)C(C)C`, the composite z-score in [1] was 0.0985; in assay [5], 0.434; in assay [6], -0.0209; in the assay with Torsin-1A (Homo sapiens) [7], 0.144; with Torsin-1A (Homo sapiens) [8], 0.477; in assay [9], 1.14. This compound also displayed a composite z-score in assay [11] of 0.241. For the same compound, the z-score in assay [2] is -1.48 (inactive); in assay [3] it was -0.332 (inactive); in assay [4], -1.59 (inactive); in assay [10], 2.49 (inactive); in assay [12], 0.792 (inactive); in assay [13], -0.533 (inactive). The z-score in assay [14] was -0.926 (inactive); in [15] it was -1.01 (inactive); in assay [16] it was 0.728; in [17], 0.586 (inactive); in assay [18], 0.587 (inactive); in assay [19] it was 0.265. Besides, in assay [20], the z-score was 2.27.

As to `C=C(CCCC)/C(=C/C[C@@H](OC(=O)c1ccncc1)c1ccc(OCCO)cc1)c1cnc2ccccc2c1`, the composite z-score in [1] is 0.826; in [5], 1.72; in [6], 0.108; in the assay with Torsin-1A (Homo sapiens) [7], 0.546; with Torsin-1A (Homo sapiens) [8] it was 0.653; in assay [9], 2.1. The same compound registered a composite z-score in assay [11] of 0.199. Also, the z-score in assay [2] was -1.93 (inactive); in [3] it was 13.4 (active); in [4] it was -0.929 (inactive); in assay [10], 1.21 (inactive); in assay [12] it was 26.2 (active); in assay [13], 9.47 (active). For the same compound, the z-score in assay [14] was 1.54 (inactive); in assay [15] it was 1.39 (inactive); in assay [16], -0.175; in [17], -1.06 (inactive); in assay [18], -1.43 (inactive); in assay [19], -0.922. In [20], the z-score is 0.4.

For the compound `CN1C=C(C(=O)OCCS(C)(=O)=O)C(C(=O)OCCS(C)(=O)=O)=CC(CCCO)=CC1c1cccs1` (stereo not given), the composite z-score is 0.131 in assay [1]; -0.0015 in assay [5]; -0.299 in [6]; 0.408 in the assay with Torsin-1A (Homo sapiens) [7]; 0.0286 with Torsin-1A (Homo sapiens) [8]; 1.05 in assay [9]. For the same compound, the composite z-score in assay [11] was -0.0011. Further, the z-score in assay [2] was -0.894 (inactive); in assay [3], 5.95 (inactive); in assay [4], -1.56 (inactive); in assay [10], 0.302 (inactive); in [12] it was 1.91 (inactive); in assay [13] it was -1.53 (inactive). Besides, the z-score in assay [14] is -0.727 (inactive); in [15], -1.71 (inactive); in assay [16] it was -0.496; in [17], 0.92 (inactive); in [18] it was 0.858 (inactive); in assay [19] it was 0.0246. The z-score in assay [20] is 2.6.

For `COCCOC(=O)N1C(=O)[C@@]2(c3cc(C#CCCO)ccc31)[C@H](c1ccccc1OCCO)N1[C@H](c3ccccc3)[C@H](c3ccccc3)OC(=O)[C@H]1[C@@H]2C(=O)NC[C@H](O)c1ccccc1`, the composite z-score in assay [1] worked out at 0.142; in [5] it was 0.506; in assay [6] it was 0.209; with Torsin-1A (Homo sapiens) [7], 1.94; with Torsin-1A (Homo sapiens) [8], 0.552; in [9] it was 1.56. Moreover, the composite z-score in assay [11] was -0.0222. Also, the z-score in [2] was -4.1 (inactive); in assay [3] it was 1.42 (inactive); in [4] it was -1.44 (inactive); in assay [10] it was 2.96 (inactive); in assay [12], 3.88 (inactive); in [13], 0.965 (inactive). Moreover, the z-score in assay [14] was 0.673 (inactive); in assay [15] it was 0.442 (inactive); in assay [16], 2.31; in assay [17], 1.59 (inactive); in [18], 1.52 (inactive); in [19], -0.0153. Also, the z-score in assay [20] was 2.07.

Take `CC(C)NC(=O)[C@@H]1c2ccccc2C(=O)N(Cc2cc(F)cc(C(F)(F)F)c2)[C@H]1c1ccc(CO)cc1`: the composite z-score is -0.0581 in [1]; -0.95 in assay [5]; -0.329 in assay [6]; -0.479 with Torsin-1A (Homo sapiens) [7]; -0.0988 in the assay with Torsin-1A (Homo sapiens) [8]; -0.72 in [9]. This compound also registered a composite z-score in assay [11] of -0.113. The z-score is 0.142 (inactive) in assay [2]; -0.529 (inactive) in [3]; -1.08 (inactive) in assay [4]; 1.39 (inactive) in [10]; 2.06 (inactive) in [12]; 0.391 (inactive) in [13]. In addition, the z-score in assay [14] is 1.47 (inactive); in assay [15], 0.178 (inactive); in assay [16], 0.161; in assay [17], 0.146 (inactive); in [18], 1.08 (inactive); in assay [19], 0.949. Further, the z-score in assay [20] is 1.48.
